The panel holds about 83,000 compounds, 20% with a hit somewhere; the sample as a whole holds those more often.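 Each cell line was grown in a 96-well plate and treated with one concentration of compound for 48 hours. Values below 10 were considered active.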 A number with no mark means an inactive call. The source made the active and inactive calls.
Columns and labels:
Assay in all cases: NCI-60 one-dose screen, 48 h (100 = growth as untreated, 0 = no growth, -100 = all killed)
Conditions in all cases: 10 µM unless noted
DU-145 prostate = tested on: DU-145 prostate
K-562 leukemia = tested on: K-562 leukemia
MALME-3M melanoma = tested on: MALME-3M melanoma
MDA-MB-231 breast = tested on: MDA-MB-231 breast
RXF 393 renal = tested on: RXF 393 renal
SF-268 CNS = tested on: SF-268 CNS
SF-295 CNS = tested on: SF-295 CNS
SF-539 CNS = tested on: SF-539 CNS
UACC-257 melanoma = tested on: UACC-257 melanoma
M14 melanoma = tested on: M14 melanoma
HCT-15 colon = tested on: HCT-15 colon
HT29 colon = tested on: HT29 colon
SNB-75 CNS = tested on: SNB-75 CNS
SNB-19 CNS = tested on: SNB-19 CNS
U251 CNS = tested on: U251 CNS
PC-3 prostate = tested on: PC-3 prostate
SK-MEL-5 melanoma = tested on: SK-MEL-5 melanoma
UACC-62 melanoma = tested on: UACC-62 melanoma
LOX IMVI melanoma = tested on: LOX IMVI melanoma
SK-MEL-28 melanoma = tested on: SK-MEL-28 melanoma

Structure (SMILES)	growth (DU-145 prostate) [%]	growth (K-562 leukemia)	growth (MALME-3M melanoma)	growth (MDA-MB-231 breast)	growth (RXF 393 renal)	growth (SF-268 CNS) [%]	growth (SF-295 CNS)	growth (SF-539 CNS)	growth (UACC-257 melanoma)	growth (M14 melanoma)	growth (HCT-15 colon)	growth (HT29 colon)	growth (SNB-75 CNS)	growth (SNB-19 CNS) [%]	growth (U251 CNS) [%]	growth (PC-3 prostate) [%]	growth (SK-MEL-5 melanoma)	growth (UACC-62 melanoma)	growth (LOX IMVI melanoma)	growth (SK-MEL-28 melanoma)
COc1cccc2c(=O)c3c(sc12)c(N1CCNCC1)nc1ccccc13	35.8	-25.9% (active)	104%	53.1%	79.7%	87.9	102%	69.6%	101%	81.3%	37.3%	0.0883% (active)	79.2%	80	12.2	68.3	95.3%	105%	-29.3% (active)	107%
COc1ccc2c(c1OC)C(=O)O[C@H]2[C@H]1c2c(cc3c(c2OC)OCO3)CCN1C	117	66.4%	92.2%	104%	108%	110	94.1%	98.9%	95.2%	94.8%	95.6%	104%	88.5%	103	97.2	90.1	96.2%	109%	90.2%	100%
CSc1nc2ccc(C)cc2cc1/C=N/O	93	94.7%	108%	83.5%	87.3%	83.1	101%	91.1%	80.6%	87.8%	86.7%	93.1%	59.2%	95.7	78.6	79	90%	77%	91.9%	101%
CCCCCCCCCCCCCCCCCCOc1ccc(CC(=O)OCC[N+](C)(C)C)cc1	99.9	47.7%	113%	110%	90.1%	104	97.6%	97.9%	108%	91.5%	102%	94.5%	113%	90.7	92.2	96.9	103%	97.4%	91.1%	103%
COc1ccc(-c2cc3c4c(nc5ccccc5c4c2)CC(c2cc(OC)c(OC)c(OC)c2)O3)cc1 (stereo not given)	35.4	40.9%	20.8%	19.6%	-0.548% (active)	44.4	42%	-16% (active)	46.3%	57.5%	45.6%	45.2%	-30% (active)	40.1	54.8	52.3	62.6%	52%	38.4%	44%
Cc1ccc(S(=O)(=O)N/N=C/C2(c3ccccc3)CC2)cc1	114	97.8%	110%	102%	94.4%	111	94.7%	114%	99.7%	115%	115%	109%	88.2%	99.3	103	93.7	105%	102%	96.9%	106%
CCN1C(=O)N(CC)C2Nn3c(s/c(=C\c4ccc([N+](=O)[O-])cc4)c3=O)=NC21 (stereo not given)	91.8	29.4%	70.3%	47.8%	103%	90	93.9%	94.3%	43.4%	48%	61.6%	109%	82%	89.3	80.3	16	93.4%	75.6%	94.2%	78.4%
CN1CCN(c2ccc(-c3cc4c(Nc5ccc(F)c(Cl)c5)ncnn4c3)cc2)CC1	44.1	0.617% (active)	28.5%	91.1%	79.8%	69.2	84.8%	50.5%	69.2%	66.7%	-12.8% (active)	7.09% (active)	80.5%	103	66	80.8	87.5%	53.2%	-53.6% (active)	71.5%
CCCCOc1nc2c(C)cccc2cc1-c1cc(-c2ccc(Cl)cc2)nc(-c2ccc(Cl)cc2)c1	109	91.2%	95.5%	89.5%	106%	92.7	101%	96.8%	98.9%	101%	103%	103%	106%	92.3	100	94.8	103%	97.8%	98.3%	101%
CN1CCN(c2ccc(-c3ccc4ncc(C#N)c(Nc5ccc(F)c(Cl)c5)c4c3)cc2)CC1	29.1	0.404% (active)	-63.5% (active)	76.8%	27.3%	50.8	69.6%	54.3%	-0.414% (active)	-33.5% (active)	-12.9% (active)	18.2%	75.5%	72.7	50	45.8	58.1%	69.7%	43%	-43.1% (active)
C=C1C(=O)O[C@H]2[C@H]1CC/C(COC(=O)CSCC(=O)OC/C1=C/CC[C@@]3(C)O[C@H]3[C@H]3OC(=O)C(=C)[C@@H]3CC1)=C\CC[C@@]1(C)O[C@@H]21	50.3	9.77% (active)	-10.3% (active)	-16.8% (active)	-86.3% (active)	57.8	88.1%	19.3%	9.23% (active)	1.21% (active)	5.12% (active)	-26% (active)	81.8%	69.1	34.3	46.9	63.2%	42.4%	-25.2% (active)	-3.76% (active)
CC(=O)N1CCN(c2ccc(OCC3CO[C@](Cn4ccnc4)(c4ccc(Cl)cc4Cl)O3)cc2)CC1 (stereo not given in full)	105	56.6%	77.4%	77.5%	80.6%	96	97.6%	91%	83.7%	83.8%	75%	80.6%	79.6%	97.2	87.4	76.5	14.5%	57.2%	91.6%	106%
C[C@H]1[C@H]2[C@H]3CC[C@@H]4[C@@]5(C)CC[C@H](O)C(C)(C)[C@@H]5CC[C@@]4(C)[C@]3(C)CC[C@]23CO[C@]1(C)[C@@H](C(=O)/C=C\c1cccnc1)C3	73.9	18%	54.4%	82.1%	75.2%	81.9	79.9%	77.8%	49.3%	60.8%	38.5%	99.5%	72.8%	71.6	58.6	21.3	37%	41.5%	51.5%	66.2%
CCOC(=O)C1=C(N)Oc2c(sc3c(CC)cccc23)C1c1ccc(F)cc1 (stereo not given)	46.3	10.7%	42.1%	73.1%	-4.56% (active)	48.9	11.8%	13.4%	55.7%	38.2%	22.4%	40.4%	-2.89% (active)	35	40.6	26.1	61.1%	22%	35%	53.8%
O=C(Nc1ccc(Br)cc1F)c1cc(Br)ccc1O	20.9	10.3%	-26.4% (active)	-38.1% (active)	-8.01% (active)	14.5	-59.7% (active)	9.41% (active)	-17.2% (active)	8.04% (active)	4.49% (active)	59.3%	1.84% (active)	19.6	13.8	11.9	-93.7% (active)	-31.4% (active)	6.99% (active)	8.29% (active)
COc1ccc(CNC(=O)C(=O)[C@H](Cc2ccccc2)NC(=O)c2[nH]c3ccccc3c(=O)c2C)cc1	104	92.9%	107%	95.6%	104%	101	103%	98.7%	98.9%	99.6%	103%	108%	87.4%	100	100	95.1	100%	95.6%	102%	103%

Reference: PubChem BioAssay (NCI)
